Screens as filed in PubChem BioAssay.
A selection: hits, their analogues and other compounds. The true share with any hit is near 0.59%.
PTHR1 ag: qHTS for PTHR1 Agonists: Primary Screen. 410,000 tested, 0.075% active. Potency, µM (top dose mostly 115 µM), without a hit: top-dose activation, actives largely listed as activators. Parathyroid hormone/parathyroid hormone-related peptide receptor (Homo sapiens), Q03431. HEK293 GP2 PTHR1 cells, GloSensor cAMP luminescence, 1 h. AID 743266, 2014; note: potency is the fitted concentration of half-maximal effect; nearly all actives have a fitted effect of over 55% in size
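HEK-293-derived GP2 cells expressing PTHR1 and a GloSensor cAMP reporter, 3,000/well, plated overnight, given luciferin plus IBMX (each 0.5 mM as added) for 1 h at 37 °C, then compound for 1 h at 37 °C. Luminescence was read after 15 min at room temperature.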
IDH1 R132H inh: qHTS for Inhibitors of mutant isocitrate dehydrogenase 1 (IDH1): qHTS | IDH1-R132H enzyme, NADPH consumption, diaphorase/resazurin fluorescence | Potency, µM (top dose mostly 76.6 µM), for the others: at the highest dose activity change, negative = inhibition, most hits filed as inhibitors | 390,000 tested, 0.093% active | AID 602179, 2012; note: potency is the fitted concentration of half-maximal effect; % is set by controls: 0 for no effect and ±100 for the full control effect; nearly all actives have a fitted effect of over 65% in size
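IDH1-R132H (0.5 ug/mL) preincubated 30 min with compound, then NADPH (0.016 mM) and alpha-KG (2 mM) added; 80 min at RT, pH 7.5. Remaining NADPH coupled via diaphorase/resazurin to fluorescence (540/590 nm); concentration-response curves normalized to no-enzyme control.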
LDHA block: qHTS assay for inhibitors of human lactate dehydrogenase; purified LDHA, NADH/diaphorase-resazurin fluorescence; active compounds read low; L-lactate dehydrogenase A chain (Homo sapiens), P00338; 480,000 tested, 0.15% active; activity change, % (values are at about 110 or 230 µM); AID 1347041, 2019; in the data active = activity change below about -30%; inconclusive = mostly about -25% to -30%;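 note: plate controls were DMSO wells for no effect and wells without enzyme for full effect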
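Remaining NADH was detected by diaphorase (0.133 mg/mL) converting 37 µM resazurin to fluorescent resorufin, read at 0 and 20 minutes. The preceding 5-minute room-temperature reaction used 2 nM LDHA, 0.2 mM sodium pyruvate and 0.06 mM NADH at pH 7.4.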
Vif-APOBEC3G blk: qHTS for Inhibitors of Vif-A3G Interactions: qHTS; Potency, µM (highest dose often 46.1 µM), for inactives: at the highest dose activity, negative = active, actives largely listed as inhibitors; HeLa A3G-eYFP + Vif (tagged APOBEC3G with the HIV-1 protein that degrades it), YFP fluorescence, overnight; AID 602310, 2012; DNA dC->dU-editing enzyme APOBEC-3G (Homo sapiens), Q9HC16; 410,000 tested, 0.076% active; note: potency is the fitted concentration of half-maximal effect; % is set by controls: 0 for no effect and ±100 for the full control effect; nearly all actives have a fitted effect of over 60% in size
Target sequence (Q9HC16 whole entry, looked up): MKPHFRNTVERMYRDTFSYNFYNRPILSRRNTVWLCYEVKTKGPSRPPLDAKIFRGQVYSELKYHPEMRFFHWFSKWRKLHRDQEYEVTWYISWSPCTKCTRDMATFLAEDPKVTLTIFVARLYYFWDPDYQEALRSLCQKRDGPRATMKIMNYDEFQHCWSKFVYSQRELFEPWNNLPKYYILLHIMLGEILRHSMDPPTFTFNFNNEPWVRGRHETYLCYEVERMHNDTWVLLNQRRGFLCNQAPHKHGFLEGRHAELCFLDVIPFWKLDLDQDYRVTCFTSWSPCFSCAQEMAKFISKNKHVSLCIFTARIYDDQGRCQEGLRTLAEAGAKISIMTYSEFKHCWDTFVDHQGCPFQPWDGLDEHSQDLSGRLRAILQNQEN
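HeLa cells stably expressing Vif and C-terminally eYFP-tagged A3G, seeded overnight at 37 deg C, then exposed to compound by pintool overnight at 37 deg C. Rise in yellow fluorescence (Ex 488/Em 500-530, Acumen) marks blocked Vif-driven A3G degradation.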
PINK1 modulator: A Quantitative High throughput Screen to Identify Chemical Modulators of PINK1 Expression; PINK1 immunofluorescence, high-content cytometry, 24 h; Potency, µM (highest dose often 76.6 µM), without a hit: top-dose activation (PINK1 increase), most hits filed as activators; 410,000 tested, 0.2% active; active = well fitted activation curve with a large enough effect; inconclusive = small, poorly fitted or top-dose-only effect; cell line not stated here; note: potency is the fitted concentration of half-maximal effect; % of control where 0% means no effect; nearly all actives have a fitted effect of over 65% in size
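Cells are seeded, rested 12 hours, then given compound at five concentrations or DMSO for 24 hours. After fixation, blocking and antibody staining, PINK1 amount and mitochondrial localization are scored; CCCP serves as control.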
Vif-A3F inh: qHTS for Inhibitors of Vif-A3F Interactions: qHTS | HeLa A3F-eYFP + Vif (tagged APOBEC3F with the HIV-1 protein that degrades it), YFP fluorescence increase | Potency, µM (series often up to 46.1 µM), for inactives: at the highest dose activity, negative = active | 390,000 tested, 0.2% active; note: potency is the fitted concentration of half-maximal effect; % of control where 0% means no effect; nearly all actives have a fitted effect of over 65% in size
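HeLa cells stably expressing Vif plus C-terminally eYFP-tagged A3F were seeded, incubated overnight at 37 deg C, dosed with compound, incubated overnight again at 37 deg C. Yellow fluorescence (Ex 488/Em 500-530) reported blocked Vif-mediated A3F-eYFP degradation.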
* = called active by the depositor; i = inactive; ? = inconclusive; / = not tested or not shown; ! = not confirmed by another sample; [ ] = dose if it differs, or a comment. Unless noted, calls come from the whole dose curve; as a rule, active = well fitted curve in the direction sought with a large enough effect; inconclusive = small, poorly fitted or top-dose-only effect, or another doubt; inactive = no such curve, though single readings can be large; an effect the other way counts as inactive or inconclusive.

SMILES	PTHR1 ag	IDH1 R132H inh	LDHA block	Vif-APOBEC3G blk	PINK1 modulator	Vif-A3F inh
Cc1cccc(C)c1OCCOCCN1CCN(C)CC1	-4%[57.5 µM]	-4%	-43*!	6%	-2%	2%
CC(=O)NC(c1cccs1)c1cc(F)c2cccnc2c1O (stereo not drawn)	i	/	15	?	-1%	10µM*
CCOC(=O)Cn1c(CN2CCN(c3ccccc3F)CC2)nc2c1c(=O)n(C)c(=O)n2C	/	/	-5	/	/	/
CCCCOC(=O)c1nc2ccccc2nc1Nc1cccc(OC)c1	/	/	21	/	/	/
COc1cccc(C2CCCN2Cc2nc(-c3cccc(Cl)c3)no2)c1 (stereo not drawn)	/	/	-3	/	/	/
Cc1ccc(NC(=O)c2ccc(NCC3CCCO3)c([N+](=O)[O-])c2)cc1Cl (stereo not drawn)	-9%	1%	-7	-26%	?	11µM*
COc1cccc(-n2c(C)c(C)c3c2ncn2nc(-c4cccs4)nc32)c1	/	/	-36*	/	/	/
O=c1c(C=Nc2ccc(Cl)cc2)c[nH]n1-c1cccc(Cl)n1	-3%[57.5 µM]	14%	-52*	1%	1%	4%
O=C(Oc1ccccc1)c1cc(O)c(O)c(O)c1	-19%	/	-35*	?	1%	/
CCCSc1nsc(NC(=O)Nc2ccc(F)cc2F)n1	-38%	0%	-1	0%	13µM*	?
CCOc1ccc(-c2nc(CNC(=O)Nc3ccccc3OCC)c(C)o2)cc1	/	/	-4	/	/	/
CCCN1CCc2c(sc(NC(=O)c3ccc(S(=O)(=O)N(C)c4ccccc4)cc3)c2C(=O)NC)C1	i	5%	1	22µM*	4%	?
O=C(NCCc1cccs1)c1ccc(Cl)c(Cl)c1	-26%	9%	-3	-6%	2%	2.5µM*
COC(=O)c1cccc(S(=O)(=O)N(Cc2ccco2)Cc2cc3cc(OC)c(OC)cc3[nH]c2=O)c1	i	-2%	3	2%	2%[38.3 µM]	-3%
N#Cc1c2c(c(Nc3ccccc3)n3c1nc1ccccc13)CCC2	-8%[57.5 µM]	-3%	0	-5%	14%	/
Cc1cc(C)n(C(=O)/C(C#N)=N\Nc2ccccc2[N+](=O)[O-])n1	-5%	4%	0	0%	3%	5%
Cc1cc(/C=C2\SC(=S)N(C)C2=O)c(C)n1-c1ccccc1O	-32%	2%	-3	?	?	11µM*
O=C(c1ccc(OCc2cn3ccccc3n2)cc1)N1CCN(c2ccc(O)cc2)CC1	/	/	28	/	/	/
COc1ccc(-c2ccc(=O)n(C3CCc4ccccc4NC3=O)n2)c(F)c1 (stereo not drawn)	/	/	-16	/	/	/
CCSc1nnc(NC(=O)C(C)(C(F)(F)F)C(F)(F)F)s1	-26%	4%	-4	-1%	25µM*	-2%
O=C(OCc1ccccc1)N1CCC2CC1c1cc(-c3cc4ccccc4o3)ccc12 (stereo not drawn)	i	13%	-33*	-3%	13%	-2%
CC(NC(=S)Nc1ccc(S(=O)(=O)N2CCOCC2)cc1)C1CC2CCC1C2 (stereo not drawn)	i	8%	-4	0%	40µM*	10%
Cc1ccc(S(=O)(=O)c2cc3ccccc3oc2=Nc2ccc3c(c2)OCO3)cc1	-8%	2%	-1	-18%	?	22µM*
Cn1c(=O)[nH]c(=O)c2c1nc(SCC(N)=O)n2CCCc1ccccc1	/	/	-3	/	/	/
Clc1ccc2nc(-c3cccc(SC4CCCCC4)c3)c(NCc3ccccc3)n2c1	i	-10%	1	4%	13%	-2%
SMILES	PTHR1 ag	IDH1 R132H inh	LDHA block	Vif-APOBEC3G blk	PINK1 modulator	Vif-A3F inh
CSCCC(NS(=O)(=O)c1ccc(Cl)cc1)C(=O)OCc1c(Cl)cccc1Cl (stereo not drawn)	-36%	0%	-6	-9%	40µM*	3%
Cc1ccc(NC(=O)C(=O)c2c(C)n(C)c3ccccc23)cc1F	/	/	-1	/	/	/
CC(Sc1nc2ccccc2o1)C(=O)NCC1CCCCC1 (stereo not drawn)	/	/	2	/	/	/
Nc1c(C(=O)Nc2ccccc2Br)sc2nc(-c3cccs3)ccc12	i	-6%	-11	-29%	17%	?
CC1(C)Cc2c(sc(NC(=O)c3ccco3)c2C(=O)O)CO1	-15%[57.5 µM]	7%	-34*	-1%	-4%[38.3 µM]	10%
N#C/C(=N\Nc1cccc(Cl)c1)C(=O)c1ccccc1	-22%[57.5 µM]	0%	2	-15%	25µM*	-1%
Cc1ccc(CNC(C)C2CC3CCC2C3)s1 (stereo not drawn)	/	/	-3	/	/	/
O=C(CSc1nc(-c2cccs2)nc2ccccc12)NCc1ccccc1	/	/	7	/	/	/
Cn1cnc2c1c(=O)n(Cc1cccc(Cl)c1)c(=O)n2C	i	-3%	-32*!	3%	3%	?
CCC(Oc1ccccc1)C(=O)Nc1sc(C(=O)OC)c(C)c1C(=O)OC (stereo not drawn)	/	/	-2	/	/	/
c1cc(SC2CCCCC2)cc(-c2nc3cnccn3c2NC2CCCCC2)c1	-36%	1%	5	?	7%	25µM*
COc1cc(/C=N\Nc2ccc([N+](=O)[O-])cc2)ccc1OCC(=O)Nc1ccc(C)c(C)c1	i	8%	-4	-1%	12%	10µM*
C/C(=N\NC(=O)Cc1ccccc1)c1ccc(Br)s1	i	-4%	-2	-2%	3%	-3%
NC(=O)c1sc2nc3c(c(-c4ccco4)c2c1N)CCCC3	-15%	3%	2	4%	0%	-7%
